The source of these data is ChEMBL document CHEMBL1157539, “Thousands of chemical starting points for antimalarial lead identification” (Nature, 2010).

Holding throughout (type): functional
Experiment [1] relates to Plasmodium falciparum. Description: GSK_TCMDC: Inhibition of Plasmodium falciparum 3D7 in whole red blood cells, using parasite LDH activity as an index of growth. Test compounds present at 2uM.
The subject of experiment [2] is Plasmodium falciparum. Description: GSK_TCMDC: Inhibition of Plasmodium falciparum Dd2 in whole red blood cells, using parasite LDH activity as an index of growth. Test compounds present at 2uM.
The test system of experiment [3] is HepG2. Description: GSK_TCMDC: Percent inhibition of human HepG2 cell line. Test compounds present at 10uM.

The term Inhibition denotes the share of the control response that was lost under treatment. A high value points to a strong effect. Take `O=C(c1ccc(OCCn2ccnc2)cc1)N1CCC(c2ccc(Br)cc2)C1` (centres undefined): the Inhibition in experiment [1] is 100%; in experiment [2] it was 99%; in experiment [3], 49%.

As to `Cc1cccc2nc(-c3ccc(-c4ccc(CN5CCN(C6CCN(C)CC6)CC5)cc4)cc3)[nH]c12.O=C(O)C(F)(F)F`, the Inhibition came to 100% in experiment [1], 100% in experiment [2] and 99% in experiment [3].

Consider `COc1cc(Nc2ccnc3ccc(C(F)(F)F)cc23)cc(OC)c1OC`, for which the Inhibition in experiment [1] is listed as 100%; in experiment [2], 100%; in experiment [3] it was 15%.

`CC(=O)c1cccc(Nc2nc3ccc(OCc4cc(Cl)cc(Cl)c4)c(C#N)c3[nH]2)c1`: the Inhibition worked out at 86% in experiment [1], 45% in experiment [2] and 29% in experiment [3].

For `COc1cccc(CCc2nc3c(N4CCC(Cc5ccccc5)CC4)cccc3n2CC2CNCCO2)c1.O=C(O)C(F)(F)F` (centres undefined), the Inhibition in experiment [1] was 94%; in experiment [2] it was 96%; in experiment [3], 4%.

As for `O=C(NC1CCN(Cc2ccccc2)CC1)c1ccc(CNC2CCN(Cc3ccccc3)CC2)cc1.O=C(O)C(F)(F)F`, the Inhibition in experiment [1] came to 99%; in experiment [2], 58%; in experiment [3], 14%.

`C[C@H](Cc1ccc(OCCCOc2ccc(C[C@@H](C)NC[C@H](O)c3cccc(Cl)c3)cc2)cc1)NC[C@H](O)c1cccc(Cl)c1.Cl`: the Inhibition in experiment [1] is on record as 99%; in experiment [2] it was 92%; in experiment [3] it was 99%.

`Cc1sc(N2CCN(C)CC2)nc1C(=O)Nc1ccc(F)cc1C(F)(F)F.O=C(O)C(F)(F)F`: the Inhibition in experiment [1] was 92%; in experiment [2], 63%; in experiment [3] it was 7%.

For the compound `CCCOC(=O)C1=C(C)NC2=C(C(=O)CC(c3ccc(OC)c(OC)c3)C2)C1c1cccc(O)c1` (centres undefined), the results for the Inhibition in experiment [1], in experiment [2] and in experiment [3] were 100%, 99% and 0%, respectively.

On to `COc1cccc(CC(=O)N2CCC(n3c(C)nc4ccc(F)cc43)CC2)c1`, for which the Inhibition in experiment [1] is reported as 100%; in experiment [2] it was 99%; in experiment [3] it was 0%.

Regarding `CCOc1cc(C(=O)N[C@@H](Cc2ccccc2)[C@H](O)CNCc2cccc(OC)c2)cc(N2CCCCS2(=O)=O)c1.Cl`, the values for the Inhibition in experiment [1], in experiment [2] and in experiment [3] were 97%, 94% and 3%, respectively.

Regarding `CCCC(CNCc1cccc(OC(F)(F)F)c1)CNc1cc(=O)c2ccccc2[nH]1` (centres undefined), the Inhibition was 100% in experiment [1], 95% in experiment [2] and 0% in experiment [3].

Turning to `CC(C)CCCC(C)(C)NC[C@@H](O)[C@H](Cc1ccccc1)NC(=O)c1cccc(OCC2CC2)c1`, the Inhibition in experiment [1] was found to be 96%; in experiment [2], 91%; in experiment [3], 99%.

As to `Nc1nc(N)c2c(ccc3c2ccn3Cc2ccccn2)n1`, the Inhibition is given as 90% in experiment [1], 94% in experiment [2] and 66% in experiment [3].

For the compound `COc1ccc(Oc2ccc(-c3c(C)[nH]c(C)c(Cl)c3=O)cc2)cc1`, the Inhibition in experiment [1] came to 97%; in experiment [2], 97%; in experiment [3], 0%.

For `COc1ccc(Br)cc1/C=C/C(=O)Nc1cccc(C2CCCN(C)C2)c1.O=CO` (centres undefined), the results for the Inhibition in experiment [1], in experiment [2] and in experiment [3] were 99%, 30% and 12%, respectively.

Regarding `O=C(O)/C=C\C(=O)O.OCCN1CCN(C2Cc3ccc(F)cc3Sc3ccc(Cl)cc32)CC1` (centres undefined), the Inhibition was 98% in experiment [1], 26% in experiment [2] and 56% in experiment [3].

Regarding `Cc1cccc2nc(-c3ccc(-c4cccc(NCc5cn6cccnc6n5)c4)cc3)[nH]c12`, the Inhibition in experiment [1] is on record as 94%; in experiment [2], 63%; in experiment [3] it was 9%.

`Cc1nccn1CCNC(=O)CN1CCC2(CCC1=O)CC(=O)c1ccccc1O2` (centres undefined): the Inhibition in experiment [1] is reported as 98%; in experiment [2], 4%; in experiment [3], 0%.

As for `CN1CCN(Cc2nc(-c3ccc4c(Nc5ccc(F)c(O)c5)ccnc4c3)cs2)CC1`, the Inhibition turned out to be 100% in experiment [1], 100% in experiment [2] and 0% in experiment [3].

For `CCOc1cccc(C(=O)Nc2ccc(-c3nc4ccccc4[nH]3)cc2)c1`, the Inhibition in experiment [1] was 96%; in experiment [2], 30%; in experiment [3] it was 40%.

With `COc1ccc(OC)c(-c2cccc(-c3cccc(NC(=O)c4ccc([N+](=O)[O-])o4)c3)n2)c1`, the Inhibition turned out to be 98% in experiment [1], 97% in experiment [2] and 75% in experiment [3].

Take `CC(C)(C)c1cc2cc(Nc3ccnc4cc(-c5nccs5)ccc34)ccc2[nH]1.Cl`: the results for the Inhibition in experiment [1], in experiment [2] and in experiment [3] were 100%, 97% and 5%, respectively.

Consider `CCc1c(CCNCC/C=C/CCNCCc2ccc(OC)c(OC)c2CC)ccc(OC)c1OC.Cl`, for which the Inhibition in experiment [1] was 100%; in experiment [2] it was 7%; in experiment [3], 41%.

With `COc1cccc(-c2ccc(NC(=O)C3CCCN(Cc4cccc(OC)c4O)C3)cc2)c1` (centres undefined), the Inhibition in experiment [1] came to 98%; in experiment [2], 78%; in experiment [3], 13%.

Turning to `CC(C)(CNC(=O)/C=C/c1ccc(C(F)(F)F)cc1)CNc1cc(=O)c2ccccc2[nH]1`, the Inhibition turned out to be 95% in experiment [1], 27% in experiment [2] and 0% in experiment [3].

On to `COc1ccccc1C1CCN(C2CCC(NC(=O)c3cc(-c4ccc(Cl)cc4)cs3)CC2)CC1` (centres undefined), for which the Inhibition is listed as 100% in experiment [1], 100% in experiment [2] and 61% in experiment [3].

As to `COc1ccc2c(c1)[nH]c1c(/C=C/c3ccc([N+](=O)[O-])cc3)nccc12`, the Inhibition is 100% in experiment [1], 63% in experiment [2] and 4% in experiment [3].
